Hits are enriched below; roughly 12% of the tested compounds scored in any of these assays.
Pf growth 96h – Primary qHTS for delayed death inhibitors of the malarial parasite plastid, 96 hour incubation; P. falciparum luciferase reporter growth, 96 h; Potency, µM (highest dose often 28.7 µM), for the others: at the top dose activity change, negative = inhibition, actives largely listed as inhibitors; hit rate 6.9% among 320,000; AID 504834, 2011; also: % is scaled to controls: 0 for no effect and ±100 for the full control effect
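Cell-based qHTS: luciferase-tagged P. falciparum in erythrocytes (2% hematocrit, 0.05% parasitemia final) incubated with compounds for 96 hours, 37 C, 5% CO2; luciferase detection reagent then added and luminescence measured.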
SARS PLpro yeast – qHTS of Yeast-based Assay for SARS-CoV PLP; Potency, µM (titrated, usually from 32.9 µM), for inactives: at the highest dose activity, positive = growth rescue, actives largely listed as activators; hit rate 0.19% among 330,000; S. cerevisiae expressing SARS-CoV PLpro, growth rescue; calls by dose curve; also: 0% is about no effect; nearly all actives have a fitted effect of over 55% in size
Pf growth 48h – Primary qHTS for delayed death inhibitors of the malarial parasite plastid, 48 hour incubation | P. falciparum luciferase growth in erythrocytes, 48 h | Potency, µM (titrated, usually from 28.7 µM), for the others: at the highest dose activity change, negative = inhibition, most hits filed as inhibitors | hit rate 5.9% among 310,000 | AID 504832, 2011; also: % is scaled to controls: 0 for no effect and ±100 for the full control effect
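In quantitative HTS format, infected erythrocytes bearing luciferase-reporter parasites were treated for a single generation at 37 C. Luminescence after adding detection reagent served as the growth measure.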
Sm TGR inh – qHTS Assay for the Inhibitors of Schistosoma Mansoni Peroxiredoxins. Schistosoma mansoni thioredoxin glutathione reductase (TGR), Q962Y6. purified TGR, DTNB reduction, TNB absorbance 405 nm. Potency, µM (highest dose often 114 µM), inactives show at the top dose activity change, negative = inhibition, most hits filed as inhibitors. hit rate 3% among 360,000; also: % is scaled to controls: 0 for no effect and ±100 for the full control effect; nearly all actives have a fitted effect of over 60% in size
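First, TGR (20 nM dispensed) and NADPH were mixed with compound. Second, a 15 min room-temperature incubation followed. Third, further NADPH and then DTNB were added to start the reaction. Finally, TNB absorbance was monitored kinetically.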
Starred values were filed as active, the others as inactive; ? = inconclusive; . = no result shown. Unless noted, calls follow the shape of the dose curve; as a rule, active = well fitted curve in the direction sought with a large enough effect; inconclusive = small, poorly fitted or top-dose-only effect, or another doubt; inactive = no such curve, though single readings can be large; an effect the other way counts as inactive or inconclusive. Potency is read from the fitted curve at half-maximal effect.

SMILES	Pf growth 96h	SARS PLpro yeast	Pf growth 48h	Sm TGR inh
COc1cccc(-c2noc(COc3ccc(C(C)(C)C)cc3)n2)c1	.	.	.	14%
CC(=O)c1ccc(N2C(=O)CC(N3CCN(S(=O)(=O)c4ccc(C)c(C)c4)CC3)C2=O)cc1 (stereo unspecified)	.	3%	.	.
CCN(C(=O)CN1C(=O)S/C(=C\c2cccc(Cl)c2)C1=O)C1CCS(=O)(=O)C1 (stereo unspecified)	12µM*	3%	?	8%
O=C(C[C@@H]1C/C=C\CCC(=O)OC[C@H](Cc2ccccc2)NC1=O)N[C@@H](CO)Cc1ccccc1	.	1%	.	.
Nc1ccc2nc(-c3cccc(-c4nc5ccc(N)cc5[nH]4)n3)[nH]c2c1	0.52µM*	-2%	2.1µM*	3%
O=C(NCc1ccco1)/C(=C\c1ccco1)NC(=O)c1ccc(Br)o1	0%	12%	-18%	28µM*
C=CC#CC1(O)CC(C)[N+](C)(C)CC1C (stereo unspecified)	-14%	-2%	-1%	13µM*
CCOc1ccc2[nH]cc(-c3csc(N)n3)c2c1	?	1%	12µM*	?
COc1ccccc1Cn1c(CNS(=O)(=O)c2c(C)cc(C)cc2C)nc2cccnc21	.	.	.	0%
CS(=O)(=O)N(CC(N)=O)c1cccc(Br)c1	3.7µM*	-4%	7%	2%
Cc1ccc(N(CC(=O)NCC2CCCO2)C(=O)CCC(=O)Nc2ccccn2)cc1C (stereo unspecified)	?	14%	2%	79µM*
CCS(=O)(=O)c1ncc(N(Cc2ccco2)Cc2ccccc2F)c(C(=O)Nc2cccc(Cl)c2)n1	.	.	.	4%
COCCOC(=O)c1c(NC(=O)CN2c3ccccc3CC2C)sc(C(N)=O)c1C (stereo unspecified)	?	-4%	12µM*	-25%
O=C1CC(N(CCc2ccccc2)C(=S)Nc2ccccc2)C(=O)N1c1ccc(F)cc1 (stereo unspecified)	?	-2%	?	4%
CCN1C(=NCc2ccco2)N[C@@H](c2cccc(C(F)(F)F)c2)C(C(=O)OC)=C1C	45%	-2%	?	2%
Cc1ccc(S(=O)(=O)N(C(=O)c2ccncc2)c2ccc(OC(=O)c3ccncc3)cc2)cc1	?	-38%	15%	-18%
O=C(NCc1ccccc1)[C@@H]1C[C@H]1[C@@H](NP(=O)(c1ccccc1)c1ccccc1)c1ccccc1	15µM*	1%	?	-20%
Fc1ccc(N/N=C(/c2ccccc2)c2ccccn2)cc1	5.2µM*	?	?	3%
Cc1ccc(S(=O)(=O)c2nc(-c3ccccc3F)oc2NCc2ccccc2)cc1	.	.	.	48%
COc1cc(C(=O)N/N=C/c2coc3ccccc3c2=O)cc(OC)c1OC	152%	-2%	75%	45µM*
COc1cccc(CNC(=O)c2cc(S(=O)(=O)N3CCCC3)cn2C)c1	12µM*	0%	13µM*	-17%
CCn1cc(C2C3=C(CC(C)(C)CC3=O)N(c3ccccc3)C3=C2C(=O)CC(C)(C)C3)c(C)n1	8.3µM*	17%	?	2%
CC(C)C(NS(=O)(=O)c1c(Cl)cccc1Cl)C(=O)OCC(=O)c1c[nH]c2ccccc12 (stereo unspecified)	4.7µM*	-14%	4.1µM*	4%
CC1O[C@@H](O[C@H](C)CC[C@@H](C)O[C@H]2OC(C)[C@@H](O)C[C@H]2O)C(O)C[C@H]1O (stereo partly specified)	53%	-2%	-19%	-4%
CCOc1ccc(NC(=O)COC(=O)Cc2ccsc2)cc1	.	-5%	.	.
SMILES	Pf growth 96h	SARS PLpro yeast	Pf growth 48h	Sm TGR inh
CN(C)c1oc(-c2ccc(COc3ccccc3)o2)nc1C#N	.	.	.	1%
O=C(NCc1cccnc1)c1ccc(NS(=O)(=O)c2ccc(F)cc2)cc1	6.6µM*	-5%	?	-26%
O=C(Nc1cc([N+](=O)[O-])ccc1N1CCOCC1)c1cccs1	38%	2%	9%	-2%
Cc1ccc(C(=O)NCCc2nnc3ccc(SCC(=O)Nc4ccccc4C)nn23)cc1	10µM*	4%	?	-3%
O=C(Nc1cccc(Cl)c1)C1C2CCC3C(CCC21)C3(Cl)Cl (stereo unspecified)	?	-17%	9.3µM*	-13%
COc1ccc(/C=C\c2onc(C)c2S(=O)(=O)N2CCC(C(=O)NCc3ccco3)CC2)cc1	13µM*	0%	?	9%
COc1cc(OC)cc(C(=O)NC(C)CNc2ccc(Cl)cc2[N+](=O)[O-])c1 (stereo unspecified)	23%	-2%	-13%	-1%
CN1CCCN(C(c2ccccc2)c2ccc(Cl)cc2)CC1 (stereo unspecified)	6.7µM*	-12%	13µM*	-1%
COc1ccc2c(c1)[C@@]13CCC=C[C@H]1[C@@H](C2)NCC3	-6%	.	12µM*	-8%
COc1ccc(Nc2cc(C(=O)NCc3cccnc3)c3ccccc3n2)c(OC)c1	?	0%	11%	1%
O=C(NC(c1ccccc1)C(Cl)Cl)c1ccccc1 (stereo unspecified)	2.6µM*	-22%	-27%	-6%
Cn1c(=O)cc(OCC(=O)NCc2ccc(F)cc2Cl)c2ccccc21	.	.	.	1%
OC1CCN(C(c2ccc3ncccc3c2)c2nnnn2C2CCCCC2)CC1 (stereo unspecified)	0%	-1%	?	-6%
Cc1cc(C)c2nc(N(CCCN(C)C)C(=O)c3ccc(S(=O)(=O)N4CCCCCC4)cc3)sc2c1	12µM*	3%	9.3µM*	-6%
CCc1ccc(NC(=O)CCNS(=O)(=O)c2ccc3c(c2)oc(=O)n3C)cc1	.	.	.	-17%
Cc1onc(-c2ccccc2)c1C(=O)NCc1ccccc1F	3%	2%	7%	-3%
CCOC(=O)CSc1nc2cc(OCC)ccc2cc1C#N	.	0%	119%	?
COc1cc(CNCCN2CCOCC2)ccc1OCc1ccc(Cl)cc1	?	-5%	.	2%
Cc1ccc(C)c(COC(=O)c2cc(S(=O)(=O)N3CCCCC3)ccc2N2CCOCC2)c1	?	-2%	15µM*	-1%
O=C(C1=C[C@H](c2ccc(Br)cc2)C[C@H](OCCCCO)O1)N1CCN(Cc2ccccc2)CC1	?	0%	?	35µM*
CCn1c(=O)cc(OCC(=O)NCc2ccco2)c2ccccc21	-98%	-2%	28%	?
Cc1cc(=O)oc2cc(OC(=O)C3CCN(C(=O)c4ccc(F)cc4)CC3)ccc12	-2%	-17%	-8%	-14%
COc1ccc(S(=O)(=O)N2CCN(C(=O)c3cc4c(s3)CCC4)CC2)cc1	.	1%	.	.
O=C(CSc1n[nH]c(-c2ccccc2Cl)n1)N1CCN(c2ccccc2F)CC1	.	.	.	0%
Cc1csc2nc(O)c(C(=O)NC3CCCCC3C)c(=O)n12 (stereo unspecified)	?	7%	7.4µM*	2%
COc1cccc(/C=C(/C(=O)OCC(=O)NC2CCCC(C)C2C)c2ccccc2)c1 (stereo unspecified)	?	-28%	13µM*	4%
Cc1cc(C)c(NC(=O)Cn2c(=O)n(-c3cccc(C(F)(F)F)c3)c(=O)c3c(C)c(C)sc32)c(C)c1	.	.	.	2%
O=C(O)CN(c1ccccn1)S(=O)(=O)c1ccccc1	18%	-2%	.	1%
c1ccc(-c2ncc3ccccn23)cc1	?	0%	?	40µM*

Screens: PubChem, National Center for Advancing Translational Sciences (NCATS)
